Results from the supplement of paper PMC10338343.
± gives the standard deviation.

Experiments:
[1] = test system: MILI (PIWIL2) piRISC loaded with piRNA #1 (26 nt); experiment: pre-steady-state target cleavage rate (min^-1); guide: piRNA #1 5'p-UGAGGUAGUAGGUUGUAUAGUAUCCA; higher = faster piRNA-guided slicing of the target; conditions: auxiliary factor: 500 nM mouse GTSF1;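 further: 1 nM active piRISC with 0.1 nM target library at 33 °C single turnover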
Summary of the method: (§1)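 Three pooled Cleave-'n-Seq trials supplied the data, with k3 capped at 0.0001 min^-1. In each, […] transcribed, DNA-blocked target RNA library and 1 nM active affinity-purified piRISC with one synthetic guide reacted in HEPES–potassium acetate buffer at 33 °C for 0–8 or 0–960 min, with or without 500 nM GTSF1 partner protein. Uncleaved targets were sequenced and normalised to depth and to weakly complementary targets. A burst-and-steady-state fit provided the pre-steady-state cleavage rate.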

[2] = test system: EfPiwi piRISC loaded with piRNA #1 (26 nt); experiment: pre-steady-state target cleavage rate (min^-1); auxiliary factor: 500 nM Ephydatia muelleri Gtsf1; guide: piRNA #1 5'p-UGAGGUAGUAGGUUGUAUAGUAUCCA; MIWI and MILI are mouse PIWI proteins and EfPiwi is from a freshwater sponge; tags in brackets are library labels; higher = faster piRNA-guided slicing of the target
Summary of the method: as §1

Sequence | pre-steady-state target cleavage rate [1] | pre-steady-state target cleavage rate [2]
GGAGUGGAUACUAUACAAGGUACUACCUCA | 0.0661 ± 0.0076 | 0.00342 ± 0.0019
GGAGUGCAUACUAUACAAGCUACUACCUCA | 0.213 ± 0.014 | 0.00482 ± 0.002
GGAGACGAUACUAUACAAUCUACUACCUCA | 0.131 ± 0.0093 | 0.00912 ± 0.0039
GGAGACGAUACUAUACAACGUACUACCACA | 0.0317 ± 0.0055 | 0.0042 ± 0.0021
GGAGAGGAUACAAUACAUCCUACUACCUCA | 0.239 ± 0.021 | 0.00771 ± 0.0035
GGAGAGGUAUCUAUACAACCUACUACCUCA | 0.0739 ± 0.0068 | 0.0113 ± 0.0061
GGAGACGAUACUAUGCAACCUACUACCUCA | 0.21 ± 0.014 | 0.0141 ± 0.0066
GGAGACCUUACUAUACAACCUACUACCUUCA | 0.16 ± 0.015 | 0.0532 ± 0.019
GGAGACGAAACUAUACAACCUACUACCUGA | 0.149 ± 0.039 | 0.00491 ± 0.0026
GGAGACGAUACUAUACAACCAACAACCUCA | 0.00726 ± 0.0036 | 0.00278 ± 0.0019
GGAGACCAUACUAUACUACCUACUACCUGA | 0.134 ± 0.019 | 0.00271 ± 0.0014
GGAGAGGAUAUCUAUACAACCUACUACCUCA | 0.0599 ± 0.0073 | 0.00594 ± 0.0046
GGAGACCAUUCUAUACUACCUACUACCUCA | 0.111 ± 0.013 | 0.00741 ± 0.0044
GGAGAGGAUACUAUACAACCUACAAGCUCA | 0.00476 ± 0.0031 | 0.00284 ± 0.0023
GGAGAGGAUACUAUACAUCCUACUACCACA | 0.0843 ± 0.016 | 0.00374 ± 0.0014
GGAGACCAUACAAUACUACCUACUACCUCA | 0.158 ± 0.019 | 0.00374 ± 0.0037
GGAGAGGAUACUAUUCAACCUACUACGUCA | 0.0602 ± 0.0084 | 0.00309 ± 0.0023
GGAGAGGAUACUAUACAACCUACUGACCUCA | 0.077 ± 0.013 | 0.00473 ± 0.002
GGAGAGGUUACUAUACAACCUACUAGCUCA | 0.00459 ± 0.0029 | 0.00306 ± 0.0015
GGAGUGGAUACCUAUACAACCUACUACCUCA | 0.0993 ± 0.019 | 0.0485 ± 0.018
GGAGAGGAUACUGUACAACCUACUACCUCA | 0.121 ± 0.012 | 0.0789 ± 0.029
GGAGUGGAAACUAUACAACCUACUACCUGA | 0.105 ± 0.023 | 0.00283 ± 0.0023

Sequence | pre-steady-state target cleavage rate [1] | pre-steady-state target cleavage rate [2]
GGAGACGAUACUAUACAACCUAGUUCCUCA | 0.00516 ± 0.0038 | 0.00305 ± 0.0018
GGAGAGGAUACUAUACUACCUACUACCUGA | 0.0973 ± 0.013 | 0.00353 ± 0.002
GGAGACGAUACUAUUCAACGUACUACCUCA | 0.0257 ± 0.0034 | 0.00355 ± 0.0011
GGAGACGAUACAAUACAACCUACUACGUCA | 0.102 ± 0.015 | 0.00361 ± 0.0032
GGAGUGGAUACUAAACAACGUACUACCUCA | 0.0219 ± 0.0031 | 0.00304 ± 0.0013
GGAGACCAUACUAUACAACCUACUACGUCA | 0.116 ± 0.017 | 0.0053 ± 0.0015
GGAGUGGAUACAUAACAACCUACUACCUCA | 0.113 ± 0.0099 | 0.00683 ± 0.0044
GGAGACGAUACUAUACAACCUACUAUCUCA | 0.149 ± 0.014 | 0.00856 ± 0.0034
GGAGAGAAUACUAUACAACCUACUACCUCA | 0.177 ± 0.01 | 0.0106 ± 0.0053
GGAGACGAUACUAUAGAACCUUCUACCUCA | 0.00459 ± 0.0021 | 0.00285 ± 0.0016
GGAGAGGAUACUAUACUACCAACUACCUCA | 0.00796 ± 0.0017 | 0.00357 ± 0.0021
GGAGAGGAUACUAUACAACCUACACCUCA | 0.00718 ± 0.0031 | 0.00361 ± 0.002
GGAGACCAUACCAUACAACCUACUACCUCA | 0.157 ± 0.027 | 0.107 ± 0.044
GGAGACCUUACUAUACAACCUACUACCUCG [g2:g22:cont:t1G] | 0.173 ± 0.015 | 0.062 ± 0.022
GGAGAGGAUAGUAUACUACCUACUACCUCA | 0.0295 ± 0.0076 | 0.00274 ± 0.0027
GGAGACCUAACUAUACAACCUACUACCUCG [g2:g21:cont:t1G] | 0.189 ± 0.035 | 0.0178 ± 0.0076
GGAGUGCAUACUAUACAACCUACAACCUCA | 0.0916 ± 0.01 | 0.00301 ± 0.0024
GGAGAGGAUACUAUUCAACCUACUACCACA | 0.169 ± 0.017 | 0.00331 ± 0.0019
GGAGUGGAUAGUAUACAACCUUCUACCUCA | 0.0115 ± 0.0038 | 0.00338 ± 0.0021
GGAGACGAUACUAUACCAACCUACUACCUCA | 0.0605 ± 0.013 | 0.0123 ± 0.0043
GGAGUGGAUACUAUACAACCAACAACCUCA | 0.00386 ± 0.0015 | 0.00217 ± 0.0016
GGAGUGGAUACUAUACAAGCUAGUACCUCA | 0.0743 ± 0.014 | 0.00287 ± 0.0014

Sequence | pre-steady-state target cleavage rate [1] | pre-steady-state target cleavage rate [2]
GGAGUGGAUAGUAUACAACCUACUUCCUCA | 0.0138 ± 0.0048 | 0.00264 ± 0.0019
GGAGAGGAUACUAUACAACCUACUCACCUCA | 0.138 ± 0.016 | 0.00339 ± 0.0021
GGAGACGAUAGUAAACAACCUACUACCUCA | 0.134 ± 0.01 | 0.00554 ± 0.004
GGAGACCAUUCAAUACAACCUACUACCUCA | 0.0561 ± 0.0083 | 0.0119 ± 0.0054
GGAGACCUAACUAUACAAGCUACUACGUCA | 0.152 ± 0.033 | 0.004 ± 0.0035
GGAGACGAUACAAUACUACCUACUACCUCA | 0.201 ± 0.017 | 0.00238 ± 0.0021
GGAGACGAUACUAUACAACCUACUACCUUCA | 0.194 ± 0.018 | 0.0163 ± 0.0063
GGAGAGGGAUACUAUACAACCUACUACCUCA | 0.237 ± 0.015 | 0.0946 ± 0.037
GGAGUGGACUACUAUACAACCUACUACCUCA | 0.156 ± 0.01 | 0.0107 ± 0.0041
GGAGUGCAUACUAUACAACCUAGUACCUCA | 0.0477 ± 0.0091 | 0.00414 ± 0.0018
GGAGAGGUACUAUACAACCUACUACCUCA | 0.089 ± 0.0084 | 0.00824 ± 0.0048
GGAGACGAUACUAGACAACCUACUACCUCA | 0.171 ± 0.013 | 0.00452 ± 0.0029
GGAGACCUAUGUGAUACAACCUACUACCUCA | 0.0354 ± 0.0073 | 0.0129 ± 0.0064
GGAGACCUUACUAUACAACCUACUACCCUCA | 0.17 ± 0.019 | 0.00416 ± 0.0023
GGAGAGGAUACAAUACAACCUACUACCACA | 0.146 ± 0.015 | 0.00265 ± 0.0022
GGAGAGGAUACUCAUACAACCUACUACCUCA | 0.149 ± 0.015 | 0.0605 ± 0.024
GGAGAGGAUACUAUACAACCUACUACCUGA | 0.0731 ± 0.011 | 0.00647 ± 0.0028
GGAGACGAUACUAUCAACCUACUACCUCA | 0.14 ± 0.012 | 0.0106 ± 0.0051
GGAGAGGUAACUAUACAACCUACUACCUCA | 0.103 ± 0.015 | 0.00695 ± 0.0039
GGAGUCGAUACUAUACAACCUACUUCCUCA | 0.0291 ± 0.0072 | 0.00362 ± 0.0021
GGAGUGGAUACUAUACAACCUACUACCACA | 0.113 ± 0.0097 | 0.00561 ± 0.0019
